# According to article PMC11006913:
# Substitutions are numbered along the chain they refer to.
# How the values were obtained:
# Assay in all cases: PBM; 200 nM protein, PBS
# Conditions in all cases: dsDNA, one strand shown
# NKX2-6 [1] = molecular target: T1, NKX2-6 (Homo sapiens, UniProt A6NCS4 118-204)
# T1 sequence: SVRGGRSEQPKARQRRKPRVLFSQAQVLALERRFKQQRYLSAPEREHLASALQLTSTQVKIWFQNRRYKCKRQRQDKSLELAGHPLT
# NKX2-6 [2] = molecular target: T2, NKX2-6 (Homo sapiens, UniProt A6NCS4 118-204, F151L)
# T2 sequence: T1 sequence with F34L
# PAX4 [3] = molecular target: T3, PAX4 (Homo sapiens, UniProt O43316 9-242, R200Q)
# T3 sequence: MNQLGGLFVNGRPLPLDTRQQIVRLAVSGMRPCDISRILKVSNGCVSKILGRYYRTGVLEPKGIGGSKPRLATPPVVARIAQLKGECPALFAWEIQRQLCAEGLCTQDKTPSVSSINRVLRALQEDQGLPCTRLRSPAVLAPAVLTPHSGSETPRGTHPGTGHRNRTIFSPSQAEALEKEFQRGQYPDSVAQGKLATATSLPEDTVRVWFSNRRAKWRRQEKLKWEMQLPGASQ
# PAX4 [4] = molecular target: T4, PAX4 (Homo sapiens, UniProt O43316 9-242, R227W)
# T4 sequence: T3 sequence with Q192R, R219W
# PAX4 [5] = molecular target: T5, PAX4 (Homo sapiens, UniProt O43316 9-242, F177Y)
# T5 sequence: T3 sequence with F169Y, Q192R
# NKX3-2 [6] = molecular target: NKX3-2 (Homo sapiens, UniProt P78367 192-278, P234S)
# NKX3-2 [7] = molecular target: NKX3-2 (Homo sapiens, UniProt P78367 192-278)
# PITX2 = PITX2 (Homo sapiens, UniProt Q99697 72-157)
# Sequence of NKX3-2 (Homo sapiens, UniProt P78367 192-278, P234S) (P78367 192-278 P234S): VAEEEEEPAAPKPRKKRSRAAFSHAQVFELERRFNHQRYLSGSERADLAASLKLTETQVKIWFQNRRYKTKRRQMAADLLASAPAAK
# Sequence of NKX3-2 (Homo sapiens, UniProt P78367 192-278) (P78367 192-278): as the sequence (P78367 192-278 P234S) above, with S43P counted along it
sequence,measurement,setting,value
AGTGGCTA,binding signal,NKX2-6 [1],"11.9 upbm affinity estimate (log intensity, higher = more binding, comparable within an allelic series)"
same,binding signal,NKX2-6 [2],"9.95 upbm affinity estimate (log intensity, higher = more binding, comparable within an allelic series)"
ACTACTTA,binding signal,NKX2-6 [1],"13.5 upbm affinity estimate (log intensity, higher = more binding, comparable within an allelic series)"
same,binding signal,NKX2-6 [2],"10.5 upbm affinity estimate (log intensity, higher = more binding, comparable within an allelic series)"
CGGCGTGA,binding signal,NKX2-6 [1],"9.3 upbm affinity estimate (log intensity, higher = more binding, comparable within an allelic series)"
same,binding signal,NKX2-6 [2],"9.33 upbm affinity estimate (log intensity, higher = more binding, comparable within an allelic series)"
CAGACGGG,binding signal,NKX2-6 [1],"9.56 upbm affinity estimate (log intensity, higher = more binding, comparable within an allelic series)"
same,binding signal,NKX2-6 [2],"9.37 upbm affinity estimate (log intensity, higher = more binding, comparable within an allelic series)"
CGCGGTCA,binding signal,NKX2-6 [1],"9.54 upbm affinity estimate (log intensity, higher = more binding, comparable within an allelic series)"
same,binding signal,NKX2-6 [2],"9.33 upbm affinity estimate (log intensity, higher = more binding, comparable within an allelic series)"
ACCGGGGG,binding signal,NKX2-6 [1],"9.31 upbm affinity estimate (log intensity, higher = more binding, comparable within an allelic series)"
same,binding signal,NKX2-6 [2],"9.04 upbm affinity estimate (log intensity, higher = more binding, comparable within an allelic series)"
AAATTAGA,binding signal,PAX4 [3],"11.9 upbm affinity estimate (log intensity, higher = more binding, comparable within an allelic series)"
same,binding signal,PAX4 [4],"10.9 upbm affinity estimate (log intensity, higher = more binding, comparable within an allelic series)"
GTAAATTA,binding signal,PAX4 [3],"11.9 upbm affinity estimate (log intensity, higher = more binding, comparable within an allelic series)"
same,binding signal,PAX4 [5],"11 upbm affinity estimate (log intensity, higher = more binding, comparable within an allelic series)"
CCGCGTTC,binding signal,NKX2-6 [1],"9.4 upbm affinity estimate (log intensity, higher = more binding, comparable within an allelic series)"
same,binding signal,NKX2-6 [2],"9.39 upbm affinity estimate (log intensity, higher = more binding, comparable within an allelic series)"
CCTTAATC,binding signal,NKX2-6 [1],"11.3 upbm affinity estimate (log intensity, higher = more binding, comparable within an allelic series)"
same,binding signal,NKX2-6 [2],"9.82 upbm affinity estimate (log intensity, higher = more binding, comparable within an allelic series)"
ATCCCAGG,binding signal,NKX2-6 [1],"9.47 upbm affinity estimate (log intensity, higher = more binding, comparable within an allelic series)"
same,binding signal,NKX2-6 [2],"9.43 upbm affinity estimate (log intensity, higher = more binding, comparable within an allelic series)"
CCGGGAAC,binding signal,NKX2-6 [1],"9.33 upbm affinity estimate (log intensity, higher = more binding, comparable within an allelic series)"
same,binding signal,NKX2-6 [2],"9.31 upbm affinity estimate (log intensity, higher = more binding, comparable within an allelic series)"
same,binding signal,NKX3-2 [6],"10.5 upbm affinity estimate (log intensity, higher = more binding, comparable within an allelic series)"
same,binding signal,NKX3-2 [7],"10.5 upbm affinity estimate (log intensity, higher = more binding, comparable within an allelic series)"
CATGTGGG,binding signal,NKX2-6 [1],"9.41 upbm affinity estimate (log intensity, higher = more binding, comparable within an allelic series)"
same,binding signal,NKX2-6 [2],"9.56 upbm affinity estimate (log intensity, higher = more binding, comparable within an allelic series)"
GCTATTGA,binding signal,NKX2-6 [1],"11.7 upbm affinity estimate (log intensity, higher = more binding, comparable within an allelic series)"
same,binding signal,NKX2-6 [2],"9.84 upbm affinity estimate (log intensity, higher = more binding, comparable within an allelic series)"
ACCGTTTG,binding signal,NKX2-6 [1],"9.46 upbm affinity estimate (log intensity, higher = more binding, comparable within an allelic series)"
same,binding signal,NKX2-6 [2],"9.44 upbm affinity estimate (log intensity, higher = more binding, comparable within an allelic series)"
AGACGGCC,binding signal,NKX2-6 [1],"9.28 upbm affinity estimate (log intensity, higher = more binding, comparable within an allelic series)"
same,binding signal,NKX2-6 [2],"9.16 upbm affinity estimate (log intensity, higher = more binding, comparable within an allelic series)"
GATGAGCC,binding signal,PITX2,"9.56 upbm affinity estimate (log intensity, higher = more binding, comparable within an allelic series)"
CCCAAGGC,binding signal,NKX2-6 [1],"9.12 upbm affinity estimate (log intensity, higher = more binding, comparable within an allelic series)"
same,binding signal,NKX2-6 [2],"9.27 upbm affinity estimate (log intensity, higher = more binding, comparable within an allelic series)"
GCTTAGAA,binding signal,PITX2,"10.2 upbm affinity estimate (log intensity, higher = more binding, comparable within an allelic series)"
CAGACTAG,binding signal,NKX2-6 [1],"9.38 upbm affinity estimate (log intensity, higher = more binding, comparable within an allelic series)"
same,binding signal,NKX2-6 [2],"9.36 upbm affinity estimate (log intensity, higher = more binding, comparable within an allelic series)"
CCCGTTCG,binding signal,NKX2-6 [1],"9.17 upbm affinity estimate (log intensity, higher = more binding, comparable within an allelic series)"
same,binding signal,NKX2-6 [2],"9.43 upbm affinity estimate (log intensity, higher = more binding, comparable within an allelic series)"
same,binding signal,NKX3-2 [6],"10.5 upbm affinity estimate (log intensity, higher = more binding, comparable within an allelic series)"
same,binding signal,NKX3-2 [7],"10.5 upbm affinity estimate (log intensity, higher = more binding, comparable within an allelic series)"
AAATACTC,binding signal,NKX2-6 [1],"11.4 upbm affinity estimate (log intensity, higher = more binding, comparable within an allelic series)"
same,binding signal,NKX2-6 [2],"9.88 upbm affinity estimate (log intensity, higher = more binding, comparable within an allelic series)"
AGGGACGA,binding signal,NKX2-6 [1],"9.37 upbm affinity estimate (log intensity, higher = more binding, comparable within an allelic series)"
same,binding signal,NKX2-6 [2],"9.28 upbm affinity estimate (log intensity, higher = more binding, comparable within an allelic series)"
GTTCCACA,binding signal,NKX2-6 [1],"9.21 upbm affinity estimate (log intensity, higher = more binding, comparable within an allelic series)"
same,binding signal,NKX2-6 [2],"9.42 upbm affinity estimate (log intensity, higher = more binding, comparable within an allelic series)"
AAAGAGGG,binding signal,NKX2-6 [1],"11.6 upbm affinity estimate (log intensity, higher = more binding, comparable within an allelic series)"
same,binding signal,NKX2-6 [2],"9.79 upbm affinity estimate (log intensity, higher = more binding, comparable within an allelic series)"
AGTGCCAC,binding signal,NKX2-6 [1],"11.6 upbm affinity estimate (log intensity, higher = more binding, comparable within an allelic series)"
same,binding signal,NKX2-6 [2],"9.9 upbm affinity estimate (log intensity, higher = more binding, comparable within an allelic series)"
ACGGCACG,binding signal,NKX2-6 [1],"9.26 upbm affinity estimate (log intensity, higher = more binding, comparable within an allelic series)"
same,binding signal,NKX2-6 [2],"9.49 upbm affinity estimate (log intensity, higher = more binding, comparable within an allelic series)"
AGCCCTCA,binding signal,NKX2-6 [1],"11.1 upbm affinity estimate (log intensity, higher = more binding, comparable within an allelic series)"
same,binding signal,NKX2-6 [2],"9.52 upbm affinity estimate (log intensity, higher = more binding, comparable within an allelic series)"
same,binding signal,NKX3-2 [6],"11.5 upbm affinity estimate (log intensity, higher = more binding, comparable within an allelic series)"
same,binding signal,NKX3-2 [7],"11.6 upbm affinity estimate (log intensity, higher = more binding, comparable within an allelic series)"
AGCGGAGC,binding signal,NKX2-6 [1],"9.34 upbm affinity estimate (log intensity, higher = more binding, comparable within an allelic series)"
same,binding signal,NKX2-6 [2],"9.31 upbm affinity estimate (log intensity, higher = more binding, comparable within an allelic series)"
CCAAGGCA,binding signal,NKX2-6 [1],"9.52 upbm affinity estimate (log intensity, higher = more binding, comparable within an allelic series)"
same,binding signal,NKX2-6 [2],"9.42 upbm affinity estimate (log intensity, higher = more binding, comparable within an allelic series)"
